# Measured values reported in ChEMBL document CHEMBL4513141, “CO-ADD screening of NIH (USA) - Clinical Collection” (2021).
# Measured potencies and affinities stand elsewhere.
# How the values were obtained:
# Staphylococcus aureus = conditions: Concentration 20 uM; ASSAY_TEST Inhibition of Bacterial Growth; detection method Absorption (OD600); MEDIA CAMHB; plate type 384well; NBS; CORNING #3640; time 18 hr
# Escherichia coli = conditions: Concentration 20 uM; ASSAY_TEST Inhibition of Bacterial Growth; detection method Absorption (OD600); MEDIA CAMHB; plate type 384well; NBS; CORNING #3640; time 18 hr
SMILES,Inhibition (Staphylococcus aureus),Inhibition (Escherichia coli)
Br.COc1ccc2c(c1)[C@]13CCCC[C@@H]1[C@H](C2)N(C)CC3.O [DEXTROMETHORPHAN HYDROBROMIDE],17.11%,4.79%
Cl.Cl.OCCN1CCN(CCCN2c3ccccc3Sc3ccc(C(F)(F)F)cc32)CC1 [FLUPHENAZINE HYDROCHLORIDE],12.42%,-6.08%
Cc1ncc2n1-c1ccc(Cl)cc1C(c1ccccc1F)=NC2.Cl [MIDAZOLAM HYDROCHLORIDE],-27.39%,7.58%
CS(=O)(=O)O.O=C(O[C@@H]1C[C@@H]2C[C@H]3C[C@H](C1)N2CC3=O)c1c[nH]c2ccccc12,5.34%,6.66%
C[C@]12CC[C@H]3[C@@H](CCC4=CC(=O)CC[C@@H]43)[C@@H]1CC[C@@H]2O [NANDROLONE],-0.13%,1.44%
CN1CCN2c3ncccc3Cc3ccccc3C2C1 (stereo not drawn) [MIRTAZAPINE],-16.68%,-1.97%
Nc1nc2ccc(Cl)cc2c2nc(-c3ccco3)nn12 [CGS-15943],11.02%,5.2%
COc1cc(-c2ccc(=O)[nH]n2)ccc1OC(F)F [ZARDAVERINE],7.7%,-1.99%
Cc1ccnc2c1NC(=O)c1cccnc1N2C1CC1 [NEVIRAPINE],12.92%,-0.52%
Cl.NCC(O)c1ccc(O)c(O)c1 (stereo not drawn),10.44%,0.24%
Cl.O.Oc1cc2c(cc1O)[C@H]1c3ccccc3CN[C@@H]1CC2,11.17%,6.66%
C[C@]12Cc3c[nH]nc3C[C@@H]1CC[C@@H]1[C@@H]2CC[C@@]2(C)[C@H]1CC[C@]2(C)O [STANOZOLOL],-5.12%,3.01%
CN(C)CCc1c[nH]c2ccc(C[C@H]3COC(=O)N3)cc12 [ZOLMITRIPTAN],3.79%,7.38%
CCN(CC)CCOC(=O)C(O)(c1ccccc1)c1ccccc1.Cl,13%,-0.91%
Cl.NCCc1ccc(O)c(O)c1 [DOPAMINE HYDROCHLORIDE],8.23%,-5.62%
CC1CCC[C@H](O)CCCCCc2cc(O)cc(O)c2C(=O)O1 (stereo partly drawn),10.2%,1.45%
CCCN1C[C@H](CSC)C[C@@H]2c3cccc4[nH]cc(c34)C[C@H]21.CS(=O)(=O)O [PERGOLIDE MESYLATE],12.62%,4.25%
CNC1=Nc2ccc(Cl)cc2C(c2ccccc2)=[N+]([O-])C1 [CHLORDIAZEPOXIDE],15.47%,3.48%
O=C(O)C(Cl)Cl [DICHLOROACETIC ACID],11.87%,3.62%
CC(C)NCC(O)COc1cccc2[nH]ccc12 (stereo not drawn) [PINDOLOL],7.44%,5.35%
CC(=O)[C@H]1CC[C@H]2[C@@H]3CCC4=CC(=O)CC[C@]4(C)[C@H]3CC[C@]12C [PROGESTERONE],12.63%,3.02%
NC(=O)OCCCc1ccccc1 [PHENPROBAMATE],11.43%,2.85%
C=C(C)CN1CC[C@]23c4c5ccc(O)c4O[C@H]2c2[nH]c4ccccc4c2C[C@@]3(O)C1C5.Cl.O,1.35%,1.94%
CC(C)N(CCC(C(N)=O)(c1ccccc1)c1ccccn1)C(C)C.O=P(O)(O)O (stereo not drawn) [DISOPYRAMIDE PHOSPHATE],5.5%,-2.32%
CC(C)NCC(O)c1ccc(O)c(O)c1.Cl (stereo not drawn) [ISOPROTERENOL HYDROCHLORIDE],7.54%,-1.63%
C[C@]12CC[C@H](O)CC1=CC[C@@H]1[C@@H]2CC[C@@]2(C)[C@H]1CC[C@]2(C)O [METHANDRIOL],0.46%,5.99%
CC(COc1ccccc1)N(CCCl)Cc1ccccc1.Cl (stereo not drawn) [PHENOXYBENZAMINE HYDROCHLORIDE],12.58%,3.59%
CCC(COC(=O)c1cc(OC)c(OC)c(OC)c1)(c1ccccc1)N(C)C.O=C(O)/C=C\C(=O)O (stereo not drawn),4.02%,7.24%
CN(C)CCc1c[nH]c2ccc(Cn3cncn3)cc12.O=C(O)c1ccccc1 [RIZATRIPTAN BENZOATE],12.43%,-5.47%
